Each structure is given as a SMILES string. The whole screen tested about 48,000 compounds, of which about 13,000 (27%) showed an effect of 50% or more. Some of the results follow.

In this assay the test system is Wolbachia pipientis. The assay is described as follows: Anti-Wolbachia Cell-Based Screen. Type of assay: functional. More on the design: scale not given: in the data most compounds retested in dose-response had high values. Particulars: 5 µM.
For the molecule `Cc1occc1C(=O)Nc1cc(N2CCNC2=O)ccc1Cl`, the “Percent Effect” value is -16.86%. The value for `CCc1nsc(N2CCCN(C(=O)c3ccc(OC)cc3)CC2)n1` was 4.92%. The value for `CN(Cc1ccco1)C[C@H]1OC[C@@H]2CCN(Cc3ccncc3)C[C@@H]21.O=C(O)C(F)(F)F.O=C(O)C(F)(F)F.O=C(O)C(F)(F)F` was -1.908%; that for `COc1ccc(NC(=O)CSc2nc(C)cc(C)n2)cn1` was 9.531%; that for `COCC1CC2(CCN(C(=O)c3cccc(C)c3)CC2)CO1` (stereo not drawn) was -11.23%. The figure for `CN(CC(=O)NS(=O)(=O)c1ccc(F)cc1)Cc1ccccc1` is -17.38%; for `Cc1noc(C2CCN(C(=O)c3cc(Cl)c(Cl)n3C)CC2)n1` it is -8.55%. For `Cc1nc(N2CCCC(OCc3ccccn3)C2)c2c(C)noc2n1` (stereo not drawn), the “Percent Effect” value amounted to 99.09%. The figure for `COc1ccc(Br)cc1CC(=O)N1CCCC1` is 26.87%; for `FC(F)Oc1ccc(CNCc2cc(Br)c3c(c2)OCO3)cc1` it is -6.924%; for `Cn1cc(CN2CC3(CCN(C(=O)c4cscn4)C3)C2)cn1` it is 2.986%. The figure for `Cc1nc(C(=O)N2CCC(c3nccn3Cc3ccncc3)CC2)cs1` is -0.8492%; for `COc1ccc(CC(C)Nc2cccc(SC)c2)cc1` (stereo not drawn) it is 111.5%. The figure for `O=C(NCc1ccnc(C2CCCOC2)n1)c1cccs1` (stereo not drawn) is 112.2%. Regarding `CC(C)N1CCC(C(=O)N2CCc3c(nc(CC4CC4)[nH]c3=O)C2)CC1`, the “Percent Effect” value was -3.187%. The figure for `CC(=O)c1cc2ncc(C(=O)NC3CC3)cc2[nH]1` is 127.3%. The value for `CN(Cc1ccc(F)cc1)[C@@H]1CN(S(=O)(=O)N(C)C)C[C@H]1O` was 124.5%; that for `Cc1cn2c(n1)CCC(NC(=O)c1cnc(C)nc1C(C)C)C2` (stereo not drawn) was 1.666%; that for `COCCN(Cc1ccccn1)C(=O)CC1OCCc2sccc21` (stereo not drawn) was 9.879%. On to `CNc1cc(C2CCCN(C(=O)c3ccc(=O)[nH]n3)C2)ccn1` (stereo not drawn), for which the “Percent Effect” value turned out to be 169.1%. For `Cn1ccnc1CCNC(=O)C1CCCN(Cc2cccc(F)c2)C1` (stereo not drawn), the “Percent Effect” value is -2.372%.

For `CN1CC(=O)N(c2ccsc2)CC12CCN(S(C)(=O)=O)C2.O=C(O)C(F)(F)F` (stereo not drawn), the “Percent Effect” value came to -22.3%. The value for `CCc1nc(CN2CCCN(C(=O)COC(C)C)CC2)cs1` was 23.5%; that for `O=C(c1cc(F)ccc1F)C1CCN(C(=O)c2cccnc2O)CC1` was -3.966%; that for `CCNS(=O)(=O)c1ccc(C)c(C(=O)N(C)Cc2ccco2)c1` was -0.5279%. The value for `OC(CN1CCN(CC2CC2)CC1)c1ccc(Br)cc1` (stereo not drawn) was 16.18%; that for `CC(CNCc1ccncc1)Oc1ccccn1.Cl` (stereo not drawn) was 14.12%. The value for `COc1ccc(C)cc1-n1cnnc1C1CCOCC1` was 1.298%; that for `CCc1c(C)nc2n(c1=O)CC(C(=O)NCc1cccs1)CS2` (stereo not drawn) was 101.3%.

Regarding `O=C(c1ccncc1)N1CCc2ncnc(C3CCOC3)c2CC1` (stereo not drawn), the “Percent Effect” value turned out to be 1.428%. Consider `O=c1cc(-c2cccnc2)nc(-c2ccc(CN3CC[C@@H](O)C3)cc2)[nH]1`, for which the “Percent Effect” value was 3.03%. The value for `CC(C)c1cc(C(=O)N2CCCC(c3cc(=O)nc4n3CCC4)C2)no1` (stereo not drawn) was 118.8%. The figure for `CN(c1ncccc1CNC(=O)c1csnn1)C1CCCCC1` is 20.86%; for `Cc1nc(C)n(CC2CN(CCC(=O)N3CCCCC3)CCO2)n1` (stereo not drawn) it is 110.4%. The figure for `CN(C)CCOCC1CN(C(=O)[C@H]2CCCO2)Cc2ccnn2C1` (stereo partly drawn) is -10.91%.

Take `Cc1ccc(Nc2c(C#N)c(=O)n(C)c(=O)n2C)cc1F`: the “Percent Effect” value is given as 8.024%.

For the molecule `Cc1noc(CCCC(=O)NCC(c2ccco2)N2CCCCC2)n1` (stereo not drawn), the “Percent Effect” value was -0.8117%.

Consider `Cc1cccc(CN2CCCCC2c2n[nH]cc2-c2cc(C)no2)c1.Cl` (stereo not drawn), for which the “Percent Effect” value is listed as 91.3%. The value for `O=C(CCCNC(=O)C1CC1)Nc1cnn(-c2ccccc2Cl)c1` was 2.837%. The value for `CCNC(=O)[C@@H]1C[C@H](N)CN1c1cc(CC)nc(N(C)C)n1` was 116.6%; that for `Cc1nc(N2CCCC2)ncc1-c1cc(O)nc(N2CCCC2)n1` was 3.993%. The value for `Cn1ccc(CS(=O)(=O)Cc2cccc(F)c2)cc1=O` was 13.57%; that for `COCC1CCCCN1C(=O)c1cc(-c2cccc(OC)c2)n[nH]1` (stereo not drawn) was -6.685%.

With `CN1CCN(C(=O)c2cn(-c3ccc(C(F)(F)F)cn3)nn2)CC1`, the “Percent Effect” value came out at -7.593%. The figure for `Cn1cc2c(n1)C(COCC1CC1)CN(Cc1ccsc1)C2` (stereo not drawn) is -15.61%; for `CCC1CCCCCN1C(=O)c1ccc(N2CCC(O)CC2)cc1` (stereo not drawn) it is 94.71%. `COc1cc(CN(C)C(=O)NCc2nccs2)ccc1SC`: the “Percent Effect” value is on record as -21.32%. The figure for `O=C(C[S+]([O-])Cc1cccc(F)c1)NC1CCCC1` (stereo not drawn) is -2.524%; for `CCc1nc(CCNc2ncccc2C#N)sc1C` it is -8.813%; for `Cc1csc(CNC(=O)NCC(O)c2ccc(F)cc2F)n1` (stereo not drawn) it is -0.3867%.

For `COc1ccc(CN2CCCC3(CC2)CNC(=O)O3)cc1OC` (stereo not drawn), the “Percent Effect” value was 1.159%. Turning to `CCN(CC1CCCO1)C(=O)Nc1ccc(F)cc1OC` (stereo not drawn), the “Percent Effect” value was -0.9971%. The value for `CS(=O)(=O)NC[C@]12COC[C@H]1CN(Cc1ccc3c(c1)OCO3)C2.O=C(O)C(F)(F)F` was 100.7%; that for `O=C(CN1C(=O)CCNC1=O)N1CCOC(c2ccc(Cl)c(Cl)c2)C1` (stereo not drawn) was 6.471%. The value for `CCc1noc(C(C)N2CCN(CC(=O)N3CCOCC3)CC2)n1` (stereo not drawn) was 97.96%; that for `CCS(=O)(=O)N1CCc2ccc(NC(=O)Nc3cccc(C)c3)cc21` was 127.7%; that for `CN(C)CCN1CCCC12CCN(C(=O)c1ccoc1)CC2.O=C(O)C(F)(F)F.O=C(O)C(F)(F)F` was 109.3%. The value for `CCc1nc(CN2CCCC(NCc3cnn(C(C)(C)C)c3)C2)no1` (stereo not drawn) was -2.673%; that for `CC1CN(C)CCN1C(=O)NCCCn1ccnc1` (stereo not drawn) was 19.65%.

Regarding `Cn1cc(C(=O)Nc2ccc3c(c2)CN(C(=O)c2ccco2)CC3)nn1`, the “Percent Effect” value is recorded as 12.57%. The value for `CC(C)NC(=O)N1Cc2nccn2CC(COc2cccnc2)C1.O=C(O)C(F)(F)F` (stereo not drawn) was 96.94%; that for `CC(C)(C)c1nc(CN(Cc2cccs2)C2CCS(=O)(=O)C2)no1` (stereo not drawn) was 9.766%; that for `CN(Cc1cncs1)C1CCN(C(=O)OC(C)(C)C)CC1` was 3.797%. The value for `Cn1nnc2cc(C(=O)NS(=O)(=O)Cc3ccc(F)cc3)ccc21` was -12.26%. The value for `COc1ccccc1N1CCN(C(=O)c2ccoc2)CC1` was 4.438%. As for `COCCOc1ccc(NC(=O)C2CC(=O)N(C)C2)cn1` (stereo not drawn), the “Percent Effect” value came to -11.2%. On to `CN1CCN(C(=O)c2ccc(=O)n(C)c2)Cc2ccccc21`, for which the “Percent Effect” value is on record as -3.616%. Regarding `Cc1ccc(-n2nnc(C(=O)NCC3CCCCC3)n2)cc1`, the “Percent Effect” value was 3.646%. The figure for `CN1CCOC(C)(C(=O)Nc2nccs2)C1` (stereo not drawn) is 89.7%. The value for `O=C(c1cscn1)N1C[C@@H]2[C@@H](C1)OCC(=O)N2CC1CCCC1` was -7.986%. The figure for `COCCc1noc(CN(C)c2cc(C)ncn2)n1` is -9.011%; for `CCCN1CCC(Cc2noc(-c3ncccc3C)n2)CC1` it is 80.84%; for `Cc1cnc(NCc2ccc(S(=O)(=O)N(C)C(C)C)cc2)nc1C` it is -3.312%. With `CS(=O)(=O)c1nccn1Cc1ccncc1`, the “Percent Effect” value was -5.065%.

In the case of `CC(=O)c1c(F)cccc1NC1CCN(C(=O)CC(C)C)CC1`, the “Percent Effect” value is -2.175%. Turning to `CCOCC(O)CN1CCN(C(=O)c2cccnc2OC)CC1` (stereo not drawn), the “Percent Effect” value was -8.967%. In the case of `CCCc1nnsc1C(=O)NCC1CCN(C(=O)c2ccncc2)CC1`, the “Percent Effect” value is on record as 2.794%. The value for `Cc1cc(C(=O)NC2CCN(CC(N)=O)CC2)nn1C(C)(C)C` was 133.1%; that for `COc1cc2c(cc1OC)CN(Cc1ncccc1C(=O)O)CC2` was -6.886%; that for `CSc1cc2c(cc1NC(=O)NCCn1ccnc1)OCCO2` was 8.638%.

Take `O=C(O)c1ccc2c(c1)C1(CCCCC1)CN2C(=O)c1cccs1`: the “Percent Effect” value is recorded as -9.46%.

`CN(C)C(=O)COCC1C[C@@H]2OCCN(Cc3ccco3)[C@H]2C1` (stereo partly drawn): the “Percent Effect” value is recorded as -1.169%. For the molecule `CN(Cc1nnc(-c2ccco2)o1)Cc1nc2c(s1)CCCC2`, the “Percent Effect” value is recorded as -12.52%.

In the case of `CC(C)C(=O)NCC(=O)NCC1CCN(c2cnn(C)c(=O)c2)CC1`, the “Percent Effect” value is listed as -2.577%. The figure for `CC(C)n1nc2c(cc1=O)CN(c1nc3ccccc3s1)CC2` is 8.102%; for `O=C1CO[C@H]2CN(S(=O)(=O)c3ccccc3)C[C@H]2N1Cc1ccccn1` it is 1.166%; for `CS(=O)(=O)NCCn1ccc(-c2cccs2)n1` it is -6.394%. `Fc1ccc(Nc2ccc(C3CCN(Cc4ncc[nH]4)CC3)nc2)nc1`: the “Percent Effect” value came out at 114.5%. The figure for `CCNC(=O)NCc1ccnc(N(C)C)n1` is -21.64%. The figure for `CCCN1CCN(C(=O)c2cccnc2-n2cncn2)CC1` is 5.341%. For the molecule `Cc1ncsc1C(=O)NC1CCN(CC(=O)NCc2ccccc2)CC1`, the “Percent Effect” value is on record as 0.6366%. The figure for `COc1cccc(N2CCC(CNC(=O)CN3CSCC3=O)C2)c1` (stereo not drawn) is -9.493%; for `Cc1nccn1-c1ncccc1CNC(=O)c1ccc(O)nc1` it is -1.557%. Turning to `Cc1cccc(CN2CCc3cc(C(=O)O)c(N(C)C)nc3CC2)n1.O=C(O)C(F)(F)F.O=C(O)C(F)(F)F`, the “Percent Effect” value was 105.7%. The value for `c1ncn(CC2CCCN2Cc2cn3ccsc3n2)n1` (stereo not drawn) was -12.38%; that for `CN(C)C(=O)C1(C)CN(Cc2cn(C)c3ccccc23)CCO1` (stereo not drawn) was 120.9%. Regarding `COC(C)c1noc(CN(C)c2ncccn2)n1` (stereo not drawn), the “Percent Effect” value is given as -22.13%. The figure for `CCn1cnnc1CNC(=O)NCC(C)(CC)N1CCOCC1` (stereo not drawn) is -7.317%. The value for `CC(C)Nc1nc2c(s1)C(=O)CN(CC1CC1)C2` was 101.7%; that for `CCOCC(=O)N1C[C@@H]2CCN(c3cnccn3)C[C@@H]2C1.O=C(O)C(F)(F)F` was 110.3%; that for `CCN1CCC2(CCC1=O)CN(c1cnc3ccccc3n1)CCN2C` (stereo not drawn) was 10.67%. The value for `CCCc1cc(C(=O)NCCCn2nnc3ccccc32)no1` was 2.161%; that for `Cc1ccc(C(=O)N2C[C@@H](N3CCN(C)CC3)[C@H]3OCCC[C@H]32)cn1` was 115.4%.
